We go through 64 compounds from PubChem BioAssay AID1578 (Sanford-Burnham Center for Chemical Genomics, 2009).

In all, about 290,000 compounds went through this assay and about 3,000 (1%) were called active. The list comes from a sample in which actives are over-represented; it also holds similar structures and randomly drawn compounds. Unmarked numbers belong to inactive results. Rule as the data show it: active = inhibition mostly above about 36% (no sharp cut-off); inactive = mostly below about 34%.

This assay is described as follows: inhibition of NOD1-driven NF-kB reporter – cell-based, luminescence, uHTS, primary screen (AID 1578).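 Also: HEK-293T reporter cells stimulated with the NOD1 agonist gamma-tri-DAP.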 The note with it: NOD1-driven NF-kB luciferase reporter cells, at 4 µM, stronger effect = higher value.
The term inhibition denotes the relative decrease from the control value, in per cent. On to `CCCC1S/C(=N/N=C/c2ccc(OC)cc2)N(Cc2ccc(OC)cc2)C1=O` (centres undefined), for which the inhibition was 12.9%.
Turning to `CC(=O)Nc1ccc(NC(=O)C(C)Sc2nnc(-c3cccs3)o2)cc1` (centres undefined), the inhibition is -14.2%.
As to `CCOC(=O)c1c(C)[nH]c(C2=NNC(=Nc3ccc(OCC)cc3)SC2)c1C`, the inhibition is -31.6%.
Turning to `COc1ccc([N+](=O)[O-])c(S(=O)(=O)c2ccc(Cl)cc2)n1`, the inhibition was 79.2% (active).
Turning to `COC(=O)c1cc(N=Nc2sc(N)nc2C)cc(C(=O)OC)c1`, the inhibition was -4.7%.
For the compound `CN=C1SC(CC(=O)Nc2ccc(F)cc2F)C(=O)N1/N=C/c1ccc(OC(F)F)c(OC)c1` (centres undefined), the inhibition is -35.2%.
As to `O=C(N/C(=C\c1cccs1)C(=O)N1CCOCC1)c1ccco1`, the inhibition was -12.2%.
Take `O=C(Nc1ccccc1)NN(C(=O)CCl)c1ccccc1`: the inhibition was 73.9% (active).
For the compound `C=C1CCC[C@]2(C)C[C@H]3OC(=O)C(CN4CCCCC4CO)[C@H]3CC12` (some centres undefined), the inhibition was 80.3% (active).
To `COc1ccc(NC(=S)c2ccncc2)cc1` belongs -9.9%; to `Cc1ccc2cc3cc(C(=O)NC4CCCCC4)oc3nc2c1`, -36.4%.
In the case of `O=C(O)c1ccc(COc2ccc3c(c2)CCC3)cc1`, the inhibition was -2.9%.
To `Cc1nnc(NC(=O)CN2CCN(Cc3c(Cl)cccc3Cl)CC2)s1` belongs 2.8%; to `COc1ccc2c(c1)C(=O)CC(c1ccccc1F)O2` (centres undefined), 5.9%; to `CN(C)c1ccc(/C=C/c2ccc3ccccc3n2)cc1`, 59.1% (active).
For `CCN1C(=NCc2ccc(OC)cc2)N[C@@H](c2ccccc2)C(C(=O)OC)=C1C`, the inhibition is -15.5%.
Consider `O=C(NCc1ccccc1)c1cc[n+](CC(=O)c2cccs2)cc1`, for which the inhibition is 3.5%.
`CCc1cccc(NC(=O)c2cnn(-c3ccccc3)c2C)c1`: the inhibition was -1.5%.
Consider `O=C(NC(=O)c1cccc(Cl)c1)OC[C@@H]1CCCN2CCCCC12` (some centres undefined), for which the inhibition was 14.2%.
Consider `Cc1onc(C(=O)NN)c1C(=O)Nc1ncc(C(F)(F)F)cc1Cl`, for which the inhibition is -8.1%.
To `COc1ccc(OC)c(NC(=O)CNC(=O)Cn2cnc3sc(C)cc3c2=O)c1` belongs -3.5%; to `CN1CCc2c(sc(NC(=O)C3COc4ccccc4O3)c2C(N)=O)C1` (centres undefined), -27.9%.
With `COc1ccc(-c2nc3ccccc3c(=O)n2NC(=O)Cc2ccccc2)cc1`, the inhibition was -18.8%.
As to `O=C(O)CSCC(=O)N1CCN(S(=O)(=O)c2ccccc2)CC1`, the inhibition was -20.2%.
For the compound `CC(C)c1cc(NC(=O)CCl)on1`, the inhibition was 41.7% (active).
Under `Cc1nnc(NC(=O)C2CCCN(S(=O)(=O)Cc3ccccc3)C2)s1` (centres undefined) stands -8.7%.
For the compound `Cc1nc(Cl)c2c(n1)NC(=O)CO2`, the inhibition is 0.5%.
For `COc1ccc(C)cc1NC(=O)CSc1nnc(COc2ccc(C)cc2)n1Cc1ccco1`, the inhibition was 28.5%.
For the compound `COc1ccc(C(CNC(=O)COc2ccc(C)c(C)c2)N2CCCCC2)cc1` (centres undefined), the inhibition was 10.5%.
Turning to `Cc1ccc(C(=O)COC(=O)c2cc(Cl)nc3ccccc23)cc1C`, the inhibition is -37.6%.
For the compound `Clc1ccc(COn2c(-c3ccc(Cl)cc3)nc3ccccc32)cc1`, the inhibition was -31.8%.
Turning to `c1ccc(-c2ccccn2)nc1`, the inhibition was -28.9%.
In the case of `Cc1ccc(S(=O)(=O)N2CCN(c3ccnc4cc(Cl)ccc34)CC2)cc1`, the inhibition is 16.3%.
To `COc1ccc(C)cc1NC(=O)NNC(=O)C(C)Oc1ccc(F)cc1Cl` (centres undefined) belongs -17.8%.
As for `COc1ccccc1Nc1nc(N)nc(CN2CCCCC2)n1`, the inhibition was -0.3%.
As to `CC(CC(=O)c1cccs1)CC(=O)c1cccs1`, the inhibition was -14.5%.
For `Cc1nc2c(ccc3nc(NC(=O)Cc4cccc5ccccc45)sc32)s1`, the inhibition was -33%.
Regarding `CN(C(=O)COc1ccc(Cl)cc1)c1nnc(C23CC4CC(CC(C4)C2)C3)s1`, the inhibition is 4.5%.
As for `COC(=O)c1c(-c2ccccc2)csc1N1C(=O)Nc2ccccc2N1O`, the inhibition was 37.8% (active).
Turning to `CN1/C(=C\C(=O)C[n+]2ccc3ccccc3c2)C(C)(C)c2ccccc21`, the inhibition was 47% (active).
For `Cc1ccc(S(=O)(=O)N2c3ccccc3OCC2c2ccccc2)cc1` (centres undefined), the inhibition was -19.1%.
To `Cc1coc2cc3oc(=O)c4c(c3cc12)CCCC4` belongs -30.5%; to `O=C(N/N=C/c1ccc(-c2cccc(C(F)(F)F)c2)o1)c1ccccc1O`, 86.8% (active).
In the case of `COc1ccc(-c2noc(N3CCC(C(=O)NCCCN4CC(C)CC(C)C4)CC3)n2)cc1` (centres undefined), the inhibition is -3.9%.
For the compound `CCNc1nc(NCC)n2c(SCC(=O)Nc3ccccc3[N+](=O)[O-])nnc2n1`, the inhibition is -16.6%.
Consider `Cc1ccc(C(=O)Nc2nnc(S(=O)(=O)N3CCCCCC3)s2)cc1`, for which the inhibition was -23.3%.
As to `COc1ccc(CNC(=O)c2ccc(C(C)(C)C)cc2)cc1`, the inhibition was -24.6%.
For `Nc1nonc1-n1nnc(C(=O)N/N=C/c2ccc(OCc3ccccc3)cc2)c1COc1ccc(F)cc1`, the inhibition is -0.6%.
On to `CC1CCN(S(=O)(=O)c2nnc(NC(=O)c3cccc([N+](=O)[O-])c3)s2)CC1`, for which the inhibition is 30.9%.
For `CCN(CC)S(=O)(=O)N1CCC(C(=O)NCc2ccco2)CC1`, the inhibition was 22%.
To `CCOC(=O)CSc1ccc2nnc(-c3ccccc3)n2n1` belongs -21.3%.
Take `Cc1nn(-c2ccccc2)c(=S)n1-c1ccccc1`: the inhibition is -7%.
To `O=C(CNC(=O)c1ccco1)NCCCc1ccccc1` belongs 17.4%.
`CC(=O)c1ccc(N2CCN(S(=O)(=O)c3ccc4c5c3CC(=O)N5CC(C)S4)CC2)cc1` (centres undefined): the inhibition was -20.1%.
Regarding `COc1ccc(NC(=O)[C@@H]2[C@@H]3C(=O)N(C4CCCCC4)C(=O)[C@@H]3C3c4ccccc4C=CN32)cc1` (some centres undefined), the inhibition is -4.8%.
For the compound `COC(=O)[C@@]1(Cc2ccccc2)[C@@H]2C(=CC(=O)[C@H]2CC(=O)C(=O)N(C)C)CN1C(=O)c1ccccc1`, the inhibition is 47.7%.
Consider `CCn1c(SCC(=O)N2CCc3ccccc3C2)nc2sc(C)c(C)c2c1=O`, for which the inhibition is 20.4%.
`Cn1c(CNC(=O)c2ccc(F)cc2)cc2ccccc21`: the inhibition was -17.9%.
As for `COc1ccc(/C=N/Nc2nc(C(=O)O)cs2)cc1`, the inhibition is -35.9%.
For `COc1ccc(CN2CCCC(C(=O)c3ccc(Cl)cc3)C2)cc1Cn1cccn1` (centres undefined), the inhibition was -12.4%.
Turning to `O=C(NCc1nc(-c2ccc(C(F)(F)F)cc2)no1)Nc1cc(Cl)cc(Cl)c1`, the inhibition was 44.1% (active).
Consider `COC(Cn1c(-c2cccc(S(=O)(=O)N(C)C)c2)n[nH]c1=S)OC`, for which the inhibition is -34.1%.
As for `Cc1ccc(OCCCC(=O)NCc2ccco2)c(C)c1`, the inhibition was -28.1%.
Take `O=C1/C(=C/c2ccc(O)cc2)COc2ccccc21`: the inhibition was -6.1%.
